This is an account of results in PubChem BioAssay (Tox21).

Unmarked numbers belong to inactive results. Results filed as inconclusive are left out. The source made the active and inactive calls. Unless noted, calls come from the whole dose curve; as a rule, active = well fitted curve in the direction sought with a large enough effect in the repeat runs; inconclusive = weak or mixed curves; inactive = no such curve, though single readings can be large; an effect the other way counts as inactive or inconclusive.

Experiment [1] has as its target Androgen receptor (Homo sapiens) (UniProt P10275). The experiment is described as follows: qHTS assay to identify small molecule antagonists of the androgen receptor (AR) signaling pathway using the MDA cell line in the presence of 0.5 nM R1881 (AID 1259243). Note: nearly all actives have a fitted effect of over 50% in size. Note: potency is the fitted concentration of half-maximal effect. Summed up:
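MDA-kb2 human breast carcinoma cells carrying an MMTV-luciferase reporter (AR- and GR-responsive) were plated, rested 5 hr at 37C, dosed with compounds, then stimulated with 0.5 nM R1881 (final) for 16 hr; luminescence was read after ONE-Glo.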

In experiment [2] the target is Estrogen receptor (Homo sapiens) (UniProt P03372). The experiment is described as follows: qHTS assay to identify small molecule antagonists of the estrogen receptor alpha (ER-alpha) signaling pathway using the BG1 cell line in the presence of 0.1 nM 17-beta-estradiol (AID 1259244). Note: nearly all actives have a fitted effect of over 50% in size. Note: potency is the fitted concentration of half-maximal effect. The method, boiled down:
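VM7Luc4E2 cells (endogenous full-length ER-alpha, stable 4xERE-luciferase) were grown 5 days in phenol red-free medium with charcoal-stripped FBS, then exposed 22 h at 37C to compounds plus 0.1 nM (final) 17beta-estradiol; ONE-Glo luminescence read-out.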

Experiment [3] is described as follows: qHTS assay to identify small molecule HDAC inhibitors (AID 1259364). Note: top concentration of the series differs between compounds; nearly all actives have a fitted effect of over 45% in size. The method, boiled down: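 Wild-type HCT-116 cells were plated overnight, exposed to compounds for 2 h at 37 °C, then given HDAC-Glo class I/II luminogenic reagent for 30 min at room temperature before luminescence was read.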
The nature of experiment [4]: qHTS assay to identify small molecule HDAC inhibitors - cell viability counter screen (AID 1259365). For activity change, negative = cytotoxicity: series mostly up to about 92 µM. Note: nearly all actives have a fitted effect of over 50% in size. Note: potency is the fitted concentration of half-maximal effect. The method, boiled down:
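Cytotoxicity was gauged in wild-type HCT-116 cells after a brief 2hr treatment with DMSO-dissolved compounds at 37C and 5% CO2, using CellTiter-Glo luminescence developed for 30min at room temperature.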

Experiment [5] can be described thus: qHTS assay to identify small molecule agonists of the sonic hedgehog signaling (Shh) pathway - cell viability counter screen (AID 1259366). Note: nearly all actives have a fitted effect of over 50% in size. Note: potency is the fitted concentration of half-maximal effect. The method, boiled down: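 Stable Gli1-Luc NIH/3T3 clone, 2,000 cells/well. Compound exposure 24hr at 37C. Read-out: CellTiter-Fluor fluorescence.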
The nature of experiment [6]: qHTS assay to identify small molecule antagonists of the sonic hedgehog signaling (Shh) pathway - cell viability counter screen (AID 1259367). Note: nearly all actives have a fitted effect of over 55% in size. Note: potency is the fitted concentration of half-maximal effect. Summed up: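 Using CellTiter-Fluor, viability of Gli1-Luc reporter 3T3 cells is read by fluorescence in the wells used for the Shh luciferase assay. Treatment lasts 23 hr with conditioned medium, then reagent 1 hr at 37C.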
Experiment [7] in a line: qHTS assay to identify small molecule agonists of the sonic hedgehog signaling (Shh) pathway (AID 1259368; calls by dose curve; note: series mostly up to about 92 µM; nearly all actives have a fitted effect of over 15% in size). Summed up:
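NIH/3T3-derived 3T3Gli1-Luc cells carrying a stably integrated Gli1 response element–firefly luciferase reporter were plated, left 4 hr at 37 C, then given compounds in DMSO for 24 hr. Luminescence was read 30 min after adding luciferase reagent.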

The nature of experiment [8]: qHTS assay to identify small molecule antagonists of the sonic hedgehog signaling (Shh) pathway (AID 1259369; calls by dose curve; note: nearly all actives have a fitted effect of over 45% in size; note: potency is the fitted concentration of half-maximal effect). The method, boiled down: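 NIH/3T3-derived 3T3Gli1-Luc cells with stably integrated Gli1-Luc reporter were preincubated 4hr at 37 C, then given compounds in DMSO plus Shh conditioned medium and incubated 24hr. Firefly luciferase luminescence read after 30min reagent at room temperature.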

The nature of experiment [9]: qHTS assay to identify small molecule phospholipidosis (PLD) inducers (AID 1259344; active = well fitted curve in the direction sought with a large enough effect; an effect the other way counts as inactive or inconclusive). Summed up:
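Fluorescent phospholipid staining (LipidTOX Red) measured by automated microscopy in fixed HepG2 cells after 24 h treatment; nuclei counterstained with Hoechst 33342; amiodarone as reference inducer.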

For experiment [10], the target named is Estrogen receptor beta (Homo sapiens) (UniProt Q92731). The experiment is described as follows: qHTS assay to identify small molecule agonists of the estrogen receptor beta (ER-beta) signaling pathway (AID 1259377; active = well fitted activation curve with a large enough effect in the signal ratio in the repeat runs, not every such curve was filed as active; the % refers to the signal ratio; note: potency is the fitted concentration of half-maximal effect). The method, boiled down: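 Measured by fluorescence intensity from a B/G FRET beta-lactamase substrate (2 h, room temperature) in ER-beta-UAS-bla HEK293T cells treated with DMSO-dissolved compounds for 16 hr at 37C and 5% CO2.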
Chain of Estrogen receptor beta (Homo sapiens) (Q92731 whole entry, looked up): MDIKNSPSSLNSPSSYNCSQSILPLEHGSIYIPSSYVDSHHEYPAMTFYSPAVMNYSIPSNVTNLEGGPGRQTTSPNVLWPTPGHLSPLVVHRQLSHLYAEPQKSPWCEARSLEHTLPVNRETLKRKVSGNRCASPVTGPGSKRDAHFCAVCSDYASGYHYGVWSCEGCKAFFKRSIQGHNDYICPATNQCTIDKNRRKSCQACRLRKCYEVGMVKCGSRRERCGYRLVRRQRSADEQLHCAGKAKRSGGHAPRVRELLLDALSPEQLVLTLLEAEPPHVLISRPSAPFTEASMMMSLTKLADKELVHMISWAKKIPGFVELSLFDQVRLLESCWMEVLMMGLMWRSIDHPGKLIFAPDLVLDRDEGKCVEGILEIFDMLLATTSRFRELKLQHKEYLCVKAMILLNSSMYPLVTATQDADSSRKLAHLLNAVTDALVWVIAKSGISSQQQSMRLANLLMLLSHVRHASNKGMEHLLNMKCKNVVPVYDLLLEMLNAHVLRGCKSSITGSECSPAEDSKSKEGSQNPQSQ
% is set by controls: 0 for no effect and ±100 for the full control effect.

Chain of Estrogen receptor (Homo sapiens) (P03372 whole entry, looked up): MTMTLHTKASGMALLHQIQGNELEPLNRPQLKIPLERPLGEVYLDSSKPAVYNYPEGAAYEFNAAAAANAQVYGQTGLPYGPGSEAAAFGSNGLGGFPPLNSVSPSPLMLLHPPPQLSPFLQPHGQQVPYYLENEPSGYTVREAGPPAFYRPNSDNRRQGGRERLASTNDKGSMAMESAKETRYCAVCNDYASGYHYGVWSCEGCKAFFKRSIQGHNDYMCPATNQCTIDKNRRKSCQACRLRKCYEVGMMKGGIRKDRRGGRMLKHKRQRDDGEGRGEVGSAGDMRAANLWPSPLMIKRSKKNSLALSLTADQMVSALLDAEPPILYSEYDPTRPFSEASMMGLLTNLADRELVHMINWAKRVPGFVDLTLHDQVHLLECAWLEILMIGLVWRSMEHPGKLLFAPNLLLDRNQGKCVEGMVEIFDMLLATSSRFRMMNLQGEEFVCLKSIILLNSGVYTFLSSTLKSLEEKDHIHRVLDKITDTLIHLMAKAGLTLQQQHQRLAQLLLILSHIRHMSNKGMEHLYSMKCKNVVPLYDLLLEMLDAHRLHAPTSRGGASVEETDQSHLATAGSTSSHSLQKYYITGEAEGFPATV
Chain of Androgen receptor (Homo sapiens) (P10275 whole entry, looked up): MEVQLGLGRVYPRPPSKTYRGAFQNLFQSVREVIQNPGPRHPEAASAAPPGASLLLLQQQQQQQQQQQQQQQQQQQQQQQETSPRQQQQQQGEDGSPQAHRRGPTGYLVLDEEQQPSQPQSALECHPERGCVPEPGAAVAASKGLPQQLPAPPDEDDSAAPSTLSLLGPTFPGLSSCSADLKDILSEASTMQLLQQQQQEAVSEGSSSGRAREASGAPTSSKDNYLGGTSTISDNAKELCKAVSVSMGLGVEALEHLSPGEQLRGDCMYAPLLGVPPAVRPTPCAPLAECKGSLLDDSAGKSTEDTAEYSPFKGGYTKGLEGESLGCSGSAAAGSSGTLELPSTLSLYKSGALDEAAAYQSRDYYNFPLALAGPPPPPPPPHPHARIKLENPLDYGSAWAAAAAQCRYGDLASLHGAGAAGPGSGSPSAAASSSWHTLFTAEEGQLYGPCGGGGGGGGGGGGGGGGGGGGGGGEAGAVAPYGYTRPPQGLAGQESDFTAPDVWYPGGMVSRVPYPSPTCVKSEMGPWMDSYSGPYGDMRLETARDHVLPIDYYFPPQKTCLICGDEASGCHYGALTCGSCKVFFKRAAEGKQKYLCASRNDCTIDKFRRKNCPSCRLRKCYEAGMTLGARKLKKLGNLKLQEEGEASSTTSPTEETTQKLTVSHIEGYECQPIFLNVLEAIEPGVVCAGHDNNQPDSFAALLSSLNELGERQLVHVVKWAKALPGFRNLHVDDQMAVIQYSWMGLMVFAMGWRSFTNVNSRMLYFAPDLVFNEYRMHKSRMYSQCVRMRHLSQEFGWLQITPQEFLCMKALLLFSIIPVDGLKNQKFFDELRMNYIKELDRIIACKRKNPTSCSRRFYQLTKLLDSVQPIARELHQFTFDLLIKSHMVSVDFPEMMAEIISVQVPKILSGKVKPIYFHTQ

Consider `[Cl][Sn]([c]1ccccc1)([c]1ccccc1)[c]1ccccc1`, for which the Potency is 0.82 µM (active) in experiment [1], 0.231 µM (active) in experiment [5], 0.366 µM (active) in experiment [6] and 0.206 µM (active) in experiment [8]. Moreover, the activity change, negative = inhibition in [2] was -95.6% [at 19 µM]; in experiment [3], -5.43% [at 19 µM]. For the same compound, the activity change, negative = cytotoxicity in experiment [4] was 26.2% [at 19 µM]. Besides, in [7], the activity change was -11.2% [at 18.9 µM, active compounds read high].

As to `CNC(C)Cc1ccc2c(c1)OCO2` (configuration not stated), the Potency entry in [1], in experiment [2], in experiment [9], in experiment [3], in [4] and in experiment [7] was “inactive” throughout. Also, the Potency in experiment [8] was 18.9 µM (active).

For `CC1(C)CC/C(=C/c2ccc(Cl)cc2)C1(O)Cn1cncn1` (configuration not stated), the Potency in [1] was 1.21 µM (active); in experiment [2], 68.2 µM (active); in [5], 17.1 µM (active). In addition, the Potency result in experiment [9], in [3], in experiment [4], in experiment [7] and in experiment [10] was “inactive” in each case.

With `COP(N)(=S)OC`, the Potency result in experiment [1], in experiment [2], in experiment [3], in [4], in experiment [5] and in [6] was “inactive” in each case. Besides, the Potency result in [7] and in experiment [8] was “inactive” each time.

In the case of `COc1ccc([N+](=O)[O-])cc1O`, the Potency entry in experiment [1], in experiment [2], in experiment [3], in experiment [4], in [5] and in [6] was “inactive” throughout. The Potency result in [7] and in experiment [8] was “inactive” throughout.

For `C[C@@H]1CC[C@@]2(OC1)O[C@H]1[C@@H](O)[C@H]3[C@@H]4CC[C@H]5C[C@@H](O[C@@H]6O[C@H](CO)[C@H](O[C@@H]7O[C@H](CO)[C@@H](O)[C@H](O[C@@H]8OC[C@@H](O)[C@H](O)[C@H]8O)[C@H]7O[C@@H]7O[C@H](CO)[C@@H](O)[C@H](O[C@@H]8O[C@H](CO)[C@@H](O)[C@H](O)[C@H]8O)[C@H]7O)[C@H](O)[C@H]6O)[C@H](O)C[C@]5(C)[C@H]4CC[C@]3(C)[C@H]1[C@@H]2C`, the Potency in [1] was 14.5 µM (active); in experiment [2], 57.8 µM (active); in [4], 29 µM (active); in [5], 32.5 µM (active); in [6] it was 32.5 µM (active); in experiment [8], 1.15 µM (active). For the same compound, the Potency result in experiment [3] and in experiment [7] was “inactive” in each case.

In the case of `C=COCCCl`, the Potency result in [1], in [2], in [3], in experiment [4], in experiment [5] and in [6] was “inactive” each time. For the same compound, the Potency result in [7], in experiment [8] and in experiment [10] was “inactive” throughout.

Consider `CCOC(=O)c1ccccc1S(=O)(=O)NC(=O)Nc1nc(Cl)cc(OC)n1`, for which the Potency result in experiment [1], in experiment [2], in experiment [3], in experiment [4], in [5] and in experiment [6] was “inactive” in each case. Further, the Potency entry in [7] and in [8] was “inactive” each time.

For the compound `N#Cc1ccc(O)cc1`, the Potency result in experiment [1], in experiment [2], in [3], in experiment [4], in experiment [5] and in [6] was “inactive” throughout. The Potency result in experiment [7] and in experiment [8] was “inactive” throughout.

Take `CCCCCCCCCCCCCCCCCCn1cc[n+](C)c1`: the Potency was 3.83 µM (active) in [1]; 15.3 µM (active) in experiment [2]; 30.5 µM (active) in experiment [5]; 30.5 µM (active) in experiment [6]; 0.0542 µM (active) in experiment [8]. For the same compound, the Potency entry in experiment [3], in [4] and in experiment [7] was “inactive” throughout.

For the compound `COS(=O)(=O)c1ccc(C)cc1`, the Potency entry in experiment [1], in experiment [2], in experiment [3], in [4], in [5] and in [6] was “inactive” in each case. Further, the Potency result in [7] is “inactive”.

As for `CC(=O)O[C@H]1CC[C@@]2(C)C(=CC[C@@H]3[C@@H]2CC[C@]2(C)C(=O)CC[C@@H]32)C1`, the Potency in [1] is 5.45 µM (active); in [10] it was 1.72 µM (active). The Potency result in [2], in experiment [9], in [3], in experiment [4], in experiment [5] and in experiment [6] was “inactive” throughout. Also, the Potency result in experiment [7] is “inactive”.

Consider `CC(O)C#N` (configuration not stated), for which the Potency result in experiment [1], in experiment [2], in experiment [3], in experiment [4], in experiment [5] and in experiment [6] was “inactive” throughout. The Potency entry in experiment [7], in [8] and in [10] was “inactive” each time.

In the case of `N#CCCO`, the Potency entry in [1], in [2], in [3], in [4], in [5] and in experiment [6] was “inactive” throughout. Further, the Potency result in experiment [7], in experiment [8] and in experiment [10] was “inactive” throughout.

In the case of `Clc1ccc(Oc2ccccc2)cc1`, the Potency result in [1], in [2], in [3], in experiment [4], in [5] and in [6] was “inactive” throughout. Further, the Potency entry in experiment [7] and in [8] was “inactive” throughout.

Consider `CN(CCCC(=O)c1cccnc1)N=O`, for which the Potency result in experiment [1], in [2], in experiment [3], in experiment [4], in [5] and in [6] was “inactive” in each case. Also, the Potency entry in [7] and in [8] was “inactive” in each case.

Take `CCN(CC)c1c([N+](=O)[O-])cc(C(F)(F)F)c(N)c1[N+](=O)[O-]`: the Potency in experiment [1] is 27.3 µM (active); in experiment [8] it was 9.69 µM (active). In addition, the Potency result in experiment [3], in experiment [4], in experiment [5], in [6] and in experiment [7] was “inactive” each time.

As for `CCc1ccccc1C`, the Potency result in [1], in experiment [2], in experiment [3], in experiment [4], in experiment [5] and in experiment [6] was “inactive” throughout. The Potency entry in experiment [7], in experiment [8] and in experiment [10] was “inactive” in each case.

Take `CN(C)CCc1c[nH]c2ccc(O)cc12`: the Potency result in experiment [1], in [9], in experiment [3], in [4], in experiment [7] and in experiment [10] was “inactive” in each case. For the same compound, the results for the Potency in experiment [6] and in experiment [8] were 59.7 µM (active) and 8.43 µM (active), respectively.

For the compound `COc1cccc2c1C(=O)c1c(O)c3c(c(O)c1C2=O)C[C@@](O)(C(=O)CO)CC3OC1CC(N2CCOC(OC)C2)C(O)C(C)O1` (some centres not stated), the Potency in experiment [1] is 0.119 µM (active); in experiment [2], 0.15 µM (active); in experiment [5], 0.237 µM (active); in [6], 0.168 µM (active); in [8], 0.0067 µM (active). Further, the Potency entry in [4], in [7] and in experiment [10] was “inactive” in each case.

On to `CCCCOCN(C(=O)CCl)c1c(CC)cccc1CC`, for which the Potency is 30.6 µM (active) in [1] and 61.1 µM (active) in experiment [6]. For the same compound, the Potency entry in experiment [2], in experiment [3] and in experiment [7] was “inactive” each time.
